Assay results published in PubChem BioAssay AID2315 (National Center for Advancing Translational Sciences (NCATS), 2010).
The whole screen tested about 290,000 compounds, of which about 27,000 (9.3%) were called active. For the sample, actives were picked, then their nearest neighbours and some compounds at random. A number with no mark means an inactive call. No stated cut-off is given here; in the data, active means inhibition mostly above about 28% (no sharp cut-off); inactive means mostly below about 43%.

Assay: A qHTS for Small Molecule Inhibitors of Shiga Toxin; further: 0% is about no effect
Conditions: Vero cells, Shiga toxin protein synthesis inhibition reporter; at 38.7 µM, hits give high values

SMILES	inhibition
S=C(NCc1ccc2c(c1)OCO2)NCc1ccco1	53.2%
COc1ccc(-c2nc3n(c2Br)CCC3)cc1	87.2% (active)
CCOC(=O)c1c(C)[nH]c(C(=O)COc2ccc3c(c2)OCO3)c1C	17.2%
CCOC(=O)C1(CCOc2ccccc2)CCN(Cc2ccc(C#CCCO)cc2)CC1	-10.3%
Cc1nnc(SCC(=O)Nc2cccc(N)c2)n1-c1ccccc1	4.15%
Cc1cccn2c(=O)c(/C=C(\C#N)C(N)=O)c(N3CCCCCC3)nc12	-3.79%
O=C(Nc1ccc(F)cc1)C1CCCN(S(=O)(=O)c2ccc(-n3cnnn3)cc2)C1 (stereo not drawn)	-10.1%
COc1cccc(NC(=O)[C@H](Cc2c[nH]c3ccccc23)NC(=O)[C@@H]2Cc3ccccc3CN2)c1	9.71%
COc1ccccc1NC(=O)CN(c1ccccc1OC)S(=O)(=O)c1ccccc1	-1.35%
CC(Oc1cccc(NC(=O)c2cccs2)c1)C(=O)c1ccccc1 (stereo not drawn)	36.4%
Cc1ccc(Cn2ccc(NC(=O)C3C4CCC(C4)C3C(=O)O)n2)cc1 (stereo not drawn)	-3.4%
Cn1nc(-c2ccccc2)c(-c2nc(-c3ccc(Cl)cc3)no2)c1Cl	-16%
O=C(CN1C(=O)c2ccccc2C1=O)NCc1ccc(C(=O)O)cc1	5.13%
Cc1cccc(C(=O)NC(=S)N(C)C2CCCCC2)c1	117% (active)
O=C(CSc1nnc(-c2c[nH]c3ccccc23)o1)c1ccccc1	22.5% (active)
Cc1nonc1NC(=O)CSc1nc2ccccc2cc1C#N	41.1%
COc1ccc(Cc2nnc(SCC(=O)Nc3ccc(C)c(C)c3)o2)cc1OC	-3.66%
CC(C)c1nc(CNC(=O)CC2C(=O)NCCN2Cc2cccc(F)c2F)cs1 (stereo not drawn)	-5.01%
CN(Cc1ccccc1)CC(O)COc1ccc(CNCc2cc3ccccc3s2)cc1 (stereo not drawn)	-3.31%
CCS(=O)(=O)N1Cc2ccccc2CC1C(=O)Nc1ccc(OC)cc1OC (stereo not drawn)	24.9%
c1ccc(-c2cc(-c3ccccc3)[nH]n2)cc1	129% (active)
CSc1ccc(/C=N\NC(=O)COc2ccc(Cl)cc2Br)cc1	59.9%
CC(NC(=O)CCCC1CCCCC1)c1ccc(S(N)(=O)=O)cc1 (stereo not drawn)	-5.49%
CC(C)(C)c1cc[n+](-c2[nH]c(=O)sc2/C=N/N=C(\[O-])c2ccccc2)cc1	25.8%

SMILES	inhibition
O=C(NCCOc1cccnc1)c1ccc(OC2CCN(Cc3ccccn3)CC2)cc1	-23.8%
COc1cccc(/C=N/Nc2ncc(C(F)(F)F)cc2Cl)c1O	-37.7% (active)
Cc1ccc(C)c(S(=O)(=O)N2CCCOC2CNC(=O)C(=O)NC2CCCCC2)c1 (stereo not drawn)	20.6%
CCOc1ccc(S(=O)(=O)N2CCCC(C(=O)N3CCC(C(N)=O)CC3)C2)cc1Cl (stereo not drawn)	15.1%
Cc1cc(-c2nnc(SCC(=O)Nc3ccc(S(N)(=O)=O)cc3)n2N)n[nH]1	-4.71%
Cc1cccc(CSc2ccc(-c3cccs3)nn2)c1	36.9% (active)
COc1ccccc1N1CCN(C(=O)CSc2ncnc3c2cnn3-c2ccc(C)c(C)c2)CC1	66.7% (active)
CCc1ccnc(NC(=O)Nc2ccc(OCc3ccccc3)cc2)c1	17.6%
Cc1ccc(NC(=O)CCC(=O)N/N=C/c2ccco2)c(C)c1	9.07%
COc1cccc(-c2coc3cc4oc(=O)c(CC(=O)O)c(C)c4cc23)c1	5.32%
COC(=O)c1c(NC(=O)CCCC(=O)O)sc2c1CCCCC2	-0.986%
COc1ccc2c(Cl)c(-c3nnco3)sc2c1	-0.739%
COC(=O)CN1C(=O)[C@H]2[C@@H](/C=C/c3ccccc3)N3C(=O)CN(Cc4ccccc4)C(=O)[C@@]3(Cc3ccccc3)[C@H]2C1=O	-2.54%
O=C(c1cc(S(=O)(=O)N2CCOCC2)ccc1Cl)N1CCOCC1	-6.61%
Cc1ccc(-c2nc3ccccc3[nH]c2=O)cc1	21.4%
Cc1cc(C)cc(OCC(=O)NNC(=O)c2cc3ccccc3oc2=O)c1	38.5%
Cc1cc2cc3c(cc2nc1SCC(=O)Nc1c(C)cccc1C)CCC3	-6.77%
Cc1ccccc1CNC(=O)CCC(=O)N1Cc2ccccc2Oc2ncccc21	13.6%
CC(C)n1c(NCc2c[nH]c3ccccc23)nc2ccccc21	8.94%
COc1ccc(CCNC(=O)c2nnc(CS(=O)(=O)c3ccccc3)o2)cc1OC	5.82%
CCc1cc2c(=O)c(-c3ccon3)c(N)oc2cc1OC	82.2% (active)
CCOC(=O)c1sc(NC(=O)c2ccncc2)nc1C	11%
Cc1ccc(C2CCN(C(=S)Nc3cccc(Cl)c3)C2)cc1 (stereo not drawn)	47.7% (active)
CC1CC(=O)N(CC(=O)Nc2cccc(Cl)c2)c2ccccc2S1(=O)=O (stereo not drawn)	-4.68%

SMILES	inhibition
Cc1nc(SCC(=O)Nc2cc(C)on2)c2c(C)c(C)sc2n1	12.3%
Cc1noc(NS(=O)(=O)c2ccc(NC(=O)c3oc4ccc(F)cc4c3C)cc2)c1C	-2.45%
COc1cc(/C=C/C(=O)OCC(=O)Nc2cccc(Oc3ccccc3)c2)ccc1O	51.6% (active)
O=C(O)CSc1c2c(nc3cc(C(=O)Nc4cccc(C(F)(F)F)c4)ccc13)CCCC2	-3.73%
O=C(CCc1ccccc1F)N1CCN(c2ccccc2)CC1	-0.211%
CC(C)c1cc(C(=O)N/N=C/c2ccoc2)c(O)c(C(C)C)c1	4.23%
COc1cc(/C=N/NC(=O)Cc2ccccc2)cc(OC)c1OC	-8.46%
CC1CCN(C(=S)NC(=O)c2ccccc2Br)CC1	14.3%
O=C(OCc1nc2ccccc2[nH]1)C1CCCCC1	29.7% (active)
O=C(Nc1ccc(Cl)cc1)c1ccsn1	71.9% (active)
COc1ccccc1Nc1nc(N)nc(CSC(=S)N2CCOCC2)n1	68.3%
Cc1cc(OCc2cc(C(=O)NCc3cc(C(C)C)no3)no2)cc(C)c1Cl	79.8% (active)
Cc1cccc(NC(=S)N2CCCC(c3nc4ccccc4[nH]3)C2)c1 (stereo not drawn)	-11.2%
CC(C)C(=O)Nc1c(O)c2ccccc2[nH]c1=O	23.1%
O=S(=O)(c1ccccc1)c1nc(Cc2ccccc2)oc1N1CCOCC1	-8%
O=C(/C=C/c1ccc(F)cc1)NCCNC(=O)/C=C/c1ccc(F)cc1	-7.35%
c1ccc(-c2cn3c(n2)CCc2ccc4cccnc4c2-3)cc1	-6.84%
COc1ccc(NC(=O)CN(C)C(=O)CNC(=O)C2CCCCC2)cc1	14.6%
Cc1c(CN2CCCC(C(=O)c3cccc(Cl)c3)C2)c(=O)n(-c2ccccc2)n1C (stereo not drawn)	-7.01%
O=C(Nc1cccc(-c2nc3ccccc3[nH]2)c1)c1ccc(C(=O)Nc2cccc(-c3nc4ccccc4[nH]3)c2)cc1	62.5% (active)
Cc1nc(N2CCOCC2)nc2c1CCCC2	35.4%
Cc1cc(C(=O)CSc2nc(N)cc(=O)[nH]2)c(C)n1-c1cccc(F)c1	3.21%
NC(=O)c1cc(S(=O)(=O)NCCCc2ccco2)cs1	19.4%
Cc1cc(NS(=O)(=O)c2ccc(NC(=S)NC(=O)c3ccc(F)cc3Cl)cc2)no1	16.8%

SMILES	inhibition
CCC(=O)Nc1nnc(S(=O)(=O)N2CCCc3ccccc32)s1	-3.3%
Cc1ccc(-c2nnc(SC(C)C#N)n2N)cc1 (stereo not drawn)	12.2%
COc1ccc(CNS(=O)(=O)c2ccc(NC(=O)N3CCCCC3)cc2)cc1	1.93%
CCCn1c2ccccc2c2cnn(CC(=O)NCCCN3CCCCC3CC)c(=O)c21 (stereo not drawn)	-4.97%
N/C(=N\OC(=O)N1c2ccccc2Sc2ccccc21)c1ccc(Br)cc1	-3.87%
CC1=C(C(N)=O)C(c2ccc(F)cc2)n2nc(CCCO)nc2N1 (stereo not drawn)	-5.77%
Cc1ccc(CNC(=O)CCS(=O)(=O)c2ccc3c(c2)CC(C)N3C(=O)C2CC2)o1 (stereo not drawn)	32.1%
Cc1ccc(Cl)cc1NC(=O)COC(=O)CC(C)(C)C	-3.98%
Fc1cccc2ncnc(OCc3ccccc3)c12	5.51%
CC(=O)NC(CC(=O)Nc1nccs1)c1ccccc1 (stereo not drawn)	14.1%
COc1ccc(C2=NS(=O)(=O)N(C)C(C(=O)N(C)Cc3ccccc3)=C2)cc1	0.266%
NS(=O)(=O)c1cccc(NC(=O)CC23CC4CC(CC(Br)(C4)C2)C3)c1	-9.01%
COc1ccc(C(=O)NC(=S)Nc2ccccc2N2CCN(S(C)(=O)=O)CC2)cc1OC	-2.05%
O=C(O)c1ccc(/C=C2\SC(=S)N(NC(=O)c3ccc(Br)cc3)C2=O)cc1	-9.68%
CC1=C(C(=O)OC(C)(C)C)C(c2ccc(Br)cc2)NC(=O)N1CCCC(=O)O (stereo not drawn)	9.92%
CC(C)(C)C1CCC(C(=O)NCC(c2cccs2)N2CCOCC2)CC1 (stereo not drawn)	-2.93%
CCCC[C@H]1COCCS(=O)(=O)N1Cc1cccc(Cl)c1	-0.556%
Cc1ccccc1CSc1nnc(Cn2c(=O)sc3ccccc32)n1C	-3.34%
CCn1nc(C)c(/C=N/NC(=O)Cc2ccc(Cl)cc2)c1C	81.2% (active)
CCCOc1cccc(C(=O)Nc2nnn(CCC)n2)c1	103% (active)
CC(=O)Nc1ccc(Nc2c3ccccc3nc3ccccc23)cc1	-31.9%
